The text below walks through data of PubChem BioAssay (NCI).

What all share (experiment): NCI-60 one-dose screen, 48 h (100 = growth as untreated, 0 = no growth, -100 = all killed)
Details in all cases: 10 µM unless noted

The subject of assay [1] is HCT-15 colon.
The subject of assay [2] is HT29 colon.
The test system of assay [3] is SNB-75 CNS.
In assay [4] the test system is SNB-19 CNS.
Assay [5] has as its system U251 CNS.
For assay [6], the system named is PC-3 prostate.
In assay [7] the test system is SK-MEL-5 melanoma.
For assay [8], the system named is UACC-62 melanoma.
In assay [9] the test system is LOX IMVI melanoma.
For assay [10], the system named is SK-MEL-28 melanoma.

This is part of a sample that, as a whole, favours compounds with a hit. Of some 83,000 tested, about 20% had one in any assay.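 Single-dose data. Exposure time 48 hours. Values below 10 considered active.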 Unmarked numbers belong to inactive results. The source made the active and inactive calls.

For `COc1ccc(C2C3=C(COC3=O)N(CCO)c3cc4c(cc32)OCCO4)cc1OC` (stereo not given), the growth in [1] is 31.3%; in assay [2] it was 4.76% (active); in [3], -8.37% (active); in assay [4], 37.4%; in [5], 26.4%; in [6], 23.8%. In addition, the growth is 21% in [7], 18.1% in [8], 42.1% in assay [9] and 48.7% in assay [10].

As to `N=C(N)SCc1cccc2c(CSC(=N)N)cccc12`, the growth in assay [1] was 108%; in assay [2] it was 108%; in [3], 91.7%; in assay [4], 93.5%; in assay [5] it was 89.2%; in [6], 97.4%. The growth in assay [7] was 109%; in assay [8] it was 96.6%; in assay [9] it was 97.7%; in [10], 109%.

For the compound `O=C(Nc1ncc(Cc2ccccc2Cl)s1)c1cccs1`, the growth was 32% in [1]; 43.6% in assay [2]; 89.6% in [3]; 82.9% in assay [4]; 60.8% in [5]; 64% in [6]. Moreover, the growth is 73.3% in assay [7], 45.9% in [8], 62.5% in assay [9] and 85.2% in [10].

In the case of `COc1cccc(NC(=O)c2cccc(C3CCc4c(cc(OC)c(OC)c4OC)O3)c2)c1` (stereo not given), the growth was 63.2% in assay [1]; 71.9% in [2]; 85.6% in assay [3]; 74.1% in [4]; 75.5% in assay [5]; 28.9% in assay [6]. In addition, the growth in assay [7] was 36.4%; in assay [8], 40.6%; in [9], 59.9%; in [10], 81.5%.

With `CC1(C)OC(=O)C(=Cc2cccc(Br)c2)C(=O)O1`, the growth is 108% in [1]; 92.9% in assay [2]; 94.4% in assay [3]; 105% in assay [4]; 92.9% in assay [5]; 89.5% in assay [6]. The growth in assay [7] was 94.8%; in [8] it was 101%; in assay [9], 101%; in assay [10], 119%.

In the case of `Cc1ccccc1OCC(O)COc1ccccc1C`, the growth in [1] was 79.1%; in assay [2], 103%; in assay [3], 112%; in [4], 94.9%; in assay [5], 86.1%; in assay [6], 94.8%. The growth in assay [7] was 93.6%; in [8], 81.9%; in [9], 97.6%; in assay [10], 101%.

As for `CC1=CCC[C@@H]2C1(C)CC[C@H](C)[C@@]2(C)CC1=CC(=O)C(SC(C)(C)C)=CC1=O` (stereo not given in full), the growth was 86.4% in [1]; 77% in [2]; 77.4% in assay [3]; 94.5% in assay [4]; 85% in assay [5]; 56.1% in assay [6]. Further, the growth in assay [7] is 78.4%; in assay [8], 67.1%; in assay [9], 74.6%; in assay [10], 94.2%.

As to `Cc1nc2ccccc2c(/C=C/c2ccc(C(F)(F)F)cc2)c1C(=O)/C=C/c1ccccc1`, the growth is -49.4% (active) in assay [1]; -29.2% (active) in assay [2]; 31.3% in [3]; -66.5% (active) in assay [4]; -84.1% (active) in assay [5]; 12% in [6]. The growth was -79% (active) in [7], -39.8% (active) in assay [8], -92.2% (active) in assay [9] and -52.2% (active) in assay [10].

Consider `COc1ccccc1-n1c(-c2cc(O)ccc2C)cn2c3c(=O)[nH]c(=O)n(C)c3nc12`, for which the growth in assay [1] was 85.8%; in [2], 32%; in assay [3] it was -32% (active); in assay [4] it was 82.1%; in assay [5], 83.8%; in [6] it was 67.1%. Besides, the growth in assay [7] is 77.3%; in assay [8], 77.8%; in assay [9], 38.9%; in [10], 96.9%.

`O=C(c1ccc(F)c(Cl)c1)N1c2ccccc2Sc2ccccc21`: the growth was 27.2% in assay [1]; 36.2% in [2]; 68.6% in [3]; 77% in assay [4]; 39.4% in assay [5]; 40.3% in [6]. For the same compound, the growth in assay [7] was 34.4%; in assay [8], 25.7%; in [9], 41.2%; in assay [10], 61.7%.

Consider `O=C1Nc2ccc(F)cc2/C1=N/c1nnc(Sc2ccccc2)s1`, for which the growth in [1] is 98.3%; in assay [2], 105%; in assay [3] it was 80.2%; in assay [4], 105%; in assay [5], 91.4%; in [6], 91.7%. The growth in assay [7] is 86.7%; in assay [8], 88.8%; in assay [9], 90.9%; in assay [10], 116%.

For the compound `O=C1CC2C=CCN2C=C1NC(=O)C1CCCCC1` (stereo not given), the growth in [1] is 98%; in assay [2], 97.7%; in assay [3] it was 87.3%; in assay [4], 111%; in assay [5], 97.9%; in assay [6] it was 94.8%. The growth in assay [7] is 102%; in assay [8], 108%; in assay [9] it was 96.9%; in assay [10] it was 107%.

For the compound `CCOC(=O)c1cn2ncnc(Oc3ccc(NC(=O)NC4CC4)c(F)c3)c2c1C`, the growth in assay [1] was 60.4%; in [2] it was 110%; in [3] it was 91.3%; in assay [4], 89.2%; in [5], 82.5%; in assay [6] it was 87.7%. For the same compound, the growth in [7] was 94.9%; in assay [8], 86.9%; in assay [9] it was 87.7%; in assay [10] it was 108%.
